One assay deals with RBM28. Description: pooled miR-30 sensor sort-seq; sequence = guide strand. Conditions: shRNA.
Sequence TTTTGAACTGAACAAAACCAAA registered a sensor-assay potency score (higher = more potent) of -1.7.

Sequence TTGGTCTGGAACCCGGTCCATG gave a sensor-assay potency score (higher = more potent) of -1.16.

With TTGAAAAAGTGACATAGCCAAA, the sensor-assay potency score (higher = more potent) is -1.59.

A further assay concerns the target RBM38. The description is as above. The following applies: shRNA.
AAACAGTCCATTAACTTCTTGC: the sensor-assay potency score (higher = more potent) was found to be 0.128. On the same count and under the same terms, in the case of AAGATCTTGGTGAACGTGGTGT it was 0.0778; in that of TTAACTTCTTGCTTTCAGGTTT, 0.295; in that of TAAACAGTCCATTAACTTCTTG, -0.519. The same measure, in the same setting: the value for TTCGGGTCTTTGCAAGCCCTCT was -1.39; that for ACGAAGATCTTGGTGAACGTGG was -1.06.

In turn, TACTGGTCATAGGTGGCCGGTG registered a sensor-assay potency score (higher = more potent) of -1.24. On the same count and under the same terms, in the case of TCGAAGTACTTCCTGAGCGAGG it was -1.24; in that of TTGGTGAACGTGGTGTCCTTCT, -0.339; in that of TGGTACTGCACGAAAGTGGTGC, -0.732. In the case of TAGCTGTAGCCCACGAAGCTGG, the sensor-assay potency score (higher = more potent) was -1.08. On the same count and under the same terms, in the case of TATGGGTACTGGTCATAGGTGG it was -0.624.
Further: reference of the scale not given here.
